Measurements published in PubChem BioAssay AID540259 (Broad Institute, 2011).
Results with a measured potency or affinity are listed apart. Activity calls are given as the source filed them.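 How the source made its calls: active means cell killing, meaning signal decrease, with fitted half-maximal dose at or below ten times the top valid tested dose; inconclusive means poor fit, or flat curve with 30 to 70% signal loss; inactive means the rest.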

Assay: HeLa cell cytotoxicity, dose response, cytotoxicity control for MITF activator project, CellTiter-Glo luminescence, cherry-pick samples (AID 540259)
Details: HeLa viability, CellTiter-Glo ATP luminescence, 24 h; series mostly up to 35 µM
For `COc1ccc(C2Nc3ccccc3C(=O)N2c2ccc(C)cc2)cc1Cn1nnc2ccccc21` (configuration not stated), the outcome was “inactive”.
For `CC(=O)N1N=C(c2ccc(C)cc2)OC1c1ccc(Br)cc1` (configuration not stated), the outcome was “inactive”.
With `Cc1ccc(NC(=O)CC(=O)c2ccccc2)cc1C` the outcome was “inactive”.
With `CC1CCC(NC(=O)c2cc3c(s2)CCCC3)CC1` (configuration not stated) the outcome was “inactive”.
With `COC(=O)c1cc(-c2ccc(OC)cc2)n[nH]1` the outcome was “inactive”.
In the case of `Nc1ccc(-c2nc3ncccc3o2)c(O)c1`, the outcome is reported as “inactive”.
With `Cn1c(SCc2c(F)cccc2Cl)nnc1-c1cnccn1` the outcome was “inactive”.
With `CC(NC(=O)c1cc(COc2ccccc2)on1)c1nccs1` (configuration not stated) the outcome was “inactive”.
In the case of `O=C(NC1CCCCCC1)c1cc2c(=O)n3ccccc3nc2s1`, the outcome is reported as “inactive”.
With `COc1ccccc1C(=O)NCC(=O)Nc1ccc2c(c1)CCC2` the outcome was “inactive”.
In the case of `COc1cc(SC)ccc1C(=O)NCC1CCCCC1`, the outcome is reported as “inactive”.
For `Cc1nc(-c2ccc(NC(=O)c3ccccc3Br)cc2)cs1`, the outcome was “inactive”.
In the case of `Cn1cc(Br)c(C(=O)Nc2sc3c(c2C(N)=O)CCCC3)n1`, the outcome is reported as “inactive”.
For `Cc1ccc(-c2nn(-c3ccccc3)cc2/C=N/O)cc1`, the outcome was “inactive”.
With `CCCCNC(=O)c1cc2ccccc2s1` the outcome was “inactive”.
For `Cc1ccc2cc(NC(=O)c3ccccc3C)ccc2n1`, the outcome was “inactive”.
In the case of `CCN(CC)CC(=O)Nc1scc2c1c(=O)oc1ccccc12`, the outcome is reported as “inactive”.
For `COc1ccc(-c2noc(-c3cccc(OC)c3OC)n2)cc1OC`, the outcome was “inactive”.
For `O=Cc1ccc(OCc2ccc3ccccc3c2)cc1`, the outcome was “inactive”.
In the case of `Cc1ccc(C2=NN(S(C)(=O)=O)C(c3cccs3)C2)cc1` (configuration not stated), the outcome is reported as “inactive”.
For `c1cnc2nc(-c3ccc4c(c3)OCO4)cn2c1`, the outcome was “inactive”.
For `COc1cccc(CNc2nc3ccccc3n2C)c1O`, the outcome was “inactive”.
For `COc1ccc(NC(=O)n2ncc3cc(Cl)ccc32)cc1OC`, the outcome was “inactive”.
With `Oc1cccc(-c2nc3ccc4ccccc4c3c3c2CCC3)c1` the outcome was “inactive”.
With `Cc1ccnc(NC(=O)C2CC(=O)N(Cc3ccccc3)C2)c1` (configuration not stated) the outcome was “inactive”.
For `CCCCSc1nsc(NC(C)=O)n1`, the outcome was “inactive”.
With `Cc1ccn2cc(C(=O)Nc3nnc(C)s3)nc2c1` the outcome was “inactive”.
In the case of `Cc1ccc(/C=N/N2C(=O)c3ccccc3NC2c2ccc(C)cc2)cc1` (configuration not stated), the outcome is reported as “inactive”.
In the case of `CN1C(=O)C2C=CC1C1C(=O)N(c3ccccc3)C(=O)C21` (configuration not stated), the outcome is reported as “inactive”.
With `Brc1ccc(OCc2cn3ccccc3n2)cc1` the outcome was “inactive”.
In the case of `CCCCc1ccc(Nc2ncnc3nc[nH]c23)cc1`, the outcome is reported as “inactive”.
In the case of `CCn1c(C(=O)NC2CCC(C)CC2)cc2sccc21` (configuration not stated), the outcome is reported as “inactive”.
For `Cc1ccc(NC(=O)CCCc2ccccc2)nc1`, the outcome was “inactive”.
In the case of `CCN(CC)C(=O)c1cc(-c2ccc(Br)cc2)on1`, the outcome is reported as “inactive”.
For `CCN=c1scc(-c2ccc(F)cc2)n1/N=C/c1ccccn1`, the outcome was “inactive”.
With `COc1ccc2cc(C(=O)NCCc3ccccc3)[nH]c2c1` the outcome was “inactive”.
In the case of `Clc1ccc(-c2nc(C3CCCCC3)no2)cc1`, the outcome is reported as “inactive”.
